# Measured values: PubChem BioAssay (NCI)
# The panel holds about 83,000 compounds, 20% with a hit somewhere; the sample as a whole holds those more often.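 Compound tested at a single concentration for 48 hours in 96-well plates; a percent growth value below 10 was scored as active.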 Unmarked numbers belong to inactive results. Activity calls are given as the source filed them.
# Experiments:
# Experiment in all cases: NCI-60 one-dose screen, 48 h (100 = growth as untreated, 0 = no growth, -100 = all killed)
# RPMI-8226 leukemia = details: 10 µM unless noted
# OVCAR-8 ovarian = details: 10 µM unless noted
# OVCAR-5 ovarian = details: 10 µM unless noted
# OVCAR-4 ovarian = details: 10 µM unless noted
# IGROV1 ovarian = details: 10 µM unless noted
# OVCAR-3 ovarian = details: 10 µM unless noted
# HS 578T breast = details: 10 µM unless noted
# NCI/ADR-RES ovarian = details: 10 µM unless noted
# T-47D breast = details: 10 µM unless noted
# BT-549 breast = details: 10 µM unless noted
# MDA-MB-435 melanoma = details: 10 µM unless noted
# SW-620 colon = details: 10 µM unless noted
# MCF7 breast = details: 10 µM
# HCT-116 colon = details: 10 µM unless noted
# HCC-2998 colon = details: 10 µM unless noted
# KM12 colon = details: 10 µM unless noted
Compound,growth (RPMI-8226 leukemia) [%],growth (OVCAR-8 ovarian) [%],growth (OVCAR-5 ovarian) [%],growth (OVCAR-4 ovarian) [%],growth (IGROV1 ovarian) [%],growth (OVCAR-3 ovarian),growth (HS 578T breast) [%],growth (NCI/ADR-RES ovarian) [%],growth (T-47D breast),growth (BT-549 breast) [%],growth (MDA-MB-435 melanoma),growth (SW-620 colon) [%],growth (MCF7 breast) [%],growth (HCT-116 colon) [%],growth (HCC-2998 colon) [%],growth (KM12 colon) [%]
CCCN1C(=O)N(CCC)C2C1NN=c1s/c(=C3\C(=O)N(C(C)C)c4ccccc43)c(=O)n12 (stereo unspecified),61.2,58.4,76,42.9,41.5,-15% (active),30.3,44.5,28.1%,47.7,-7.13% (active),35.9,15.4,20,65.3,26.9
CC(C)c1ccc(S(=O)(=O)NC(=O)NC2CCCC2)cc1,105,98.5,97.4,97.2,105,110%,103,105,98.9%,100,100%,97.9,93.2,97.5,108,103
O=c1c2cc(F)ccc2sc2c(NCCN3CCCC3)nc3ccccc3c12,33.9,63,72.1,54.2,61.7,48.8%,56.8,66.4,61.9%,86.7,23.2%,19.1,30.4,39.1,30.9,39.5
O=C1Nc2ccccc2/C1=C/c1cccs1,93.7,91.6,95.5,37,72,90.5%,94.8,91.8,-4.77% (active),88.5,104%,98.3,60.8,99.9,91.4,77.1
Cc1cc2c(c(C)c1Cl)C(=O)/C(=C/c1ccco1)O2,87,102,114,63.3,59.2,104%,98.8,104,47.5%,103,100%,108,24.7,98.7,97.6,75.9
COC(=O)/C(CCC=C(C)C)=C1\[C@@H](OC(C)=O)C[C@@]2(C)[C@H]1C[C@@H](O)[C@H]1[C@@]3(C)CC[C@H](NCCCNCCCCNCCCN)[C@@H](C)[C@@H]3CC[C@@]12C,20.2,54.6,88.1,85.1,41.9,83%,82.7,65.9,57%,80.4,8.03% (active),55.8,95.6,47.1,52.1,21.7
